High-throughput results (PubChem)
ATG4B inhibitor = inhibitors of human ATG4B cysteine protease; Q9Y4P1; ATG4B cleavage of LC3-PLA2, NBD-HPC fluorescence, 1 h; inhibition, % at 8.33 µM; 0.51% of 340,000 active; in the data active = inhibition above about 40%
M1 PAM = positive allosteric modulators of human M1 muscarinic receptor. P11229. CHO-K1 hM1, Fluo-8 calcium fluorescence, ACh EC20; 0% = ACh EC20, 100% = maximal ACh. activation, % at 3 µM. 0.088% of 360,000 active. AID 588819; in the data active = activation above about 19%, passing the limit was not always enough
Target sequence (P11229 whole entry, looked up): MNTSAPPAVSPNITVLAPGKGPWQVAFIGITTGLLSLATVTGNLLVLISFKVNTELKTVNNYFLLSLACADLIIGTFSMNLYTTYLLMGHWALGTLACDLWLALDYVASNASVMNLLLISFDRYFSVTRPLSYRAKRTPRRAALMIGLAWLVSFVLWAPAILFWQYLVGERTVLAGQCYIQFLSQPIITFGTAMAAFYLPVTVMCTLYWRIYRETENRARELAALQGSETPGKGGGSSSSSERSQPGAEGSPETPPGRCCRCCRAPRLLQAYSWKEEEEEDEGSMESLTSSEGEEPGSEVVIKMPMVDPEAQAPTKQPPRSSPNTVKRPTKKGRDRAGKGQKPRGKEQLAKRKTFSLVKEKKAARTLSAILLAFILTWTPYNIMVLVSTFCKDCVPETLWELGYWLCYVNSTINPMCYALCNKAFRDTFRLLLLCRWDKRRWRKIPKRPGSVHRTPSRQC
M1 antag = blocks human M1 muscarinic receptor. CHO-K1 hM1, Fluo-8 calcium fluorescence, ACh EC80 antagonist. inhibition, % at 3 µM. 1.3% of 360,000 active. AID 588852;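 active = percent inhibition above its own plate's cutoff, namely the mean of that plate's compound wells plus 3 SD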;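 also: peak over basal fluorescence ratio during 140 s after agonist addition; 0% = ACh EC80 plus DMSO and 100% = DMSO alone without agonist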
Myeloid diff MLP = promotes myeloid progenitor differentiation; 1% of 360,000 active; calls only at 10 µM; ER-HoxA9 myeloid progenitors, lysozyme-GFP differentiation, flow cytometry;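 active = normalized GFP-positive differentiation at or above the plate's own cutoff, the solvent-only control mean plus 3 SD; inconclusive = no clear call, values can overlap the other calls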;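 also: cells exposed to compound for four days before flow analysis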
M1 ag = agonists of human M1 muscarinic receptor | P11229 | activation, % at 3 µM | CHO-K1 hM1, Fluo-8 calcium fluorescence, agonist mode; 0% DMSO, 100% acetylcholine EC100 | 0.33% of 360,000 active;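 active = activation above the run's mean compound activation plus 3 SD, cut at about 16% in these data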;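 also: peak over basal fluorescence ratio within a 140 s kinetic read after compound addition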
SKN-1 inh = C. elegans SKN-1 inhibition; 0.49% of 360,000 active; inhibition, % at 21.8 µM; AID 624304; C. elegans VP596 Pgst-4::GFP/RFP ratio, acrylamide-induced, 24 h;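 active = interference check ratio from 0.5 to 1.5 plus GFP to RFP signal ratio inhibition reaching or exceeding a fixed threshold, cut at about 30% in these data, passing the limit was not always enough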
The depositor's hits bear a star; i = inactive; ? = inconclusive; . = no result shown; + = active, no number. Sampled rows, rich in hits. Any-hit rate of the full collection: about 3.5%.

SMILES	ATG4B inhibitor	M1 PAM	M1 antag	Myeloid diff MLP	M1 ag	SKN-1 inh
O=C(NCCS(=O)(=O)NCc1cccs1)c1ccccc1	.	4	-7	i	-1	-4
CN(C)C1=NC[C@H](Cc2ccccc2)N1CCCCc1ccccc1	-11	-23	34*	i	-9	-8
CC1=C(C(=O)Nc2ccccc2)C(c2ccco2)C(C#N)=C(SCC(=O)Nc2cccc(C)c2C)N1 (stereo not given)	4	5	-2	i	0	-1
Cc1cccc(NC(=O)c2cc(-c3cc(C)cc(C)c3O)n[nH]2)c1	11	-8	7	i	0	-5
CC(=O)COc1coc(CN2CCN(c3ccc(F)cc3)CC2)cc1=O	7	4	2	i	-1	-14
CCCc1cnc(Nc2nc(C(N)Cc3ccc(C(F)(F)F)cc3)cs2)nc1 (stereo not given)	.	4	14	i	18*	15
Cc1noc(C)c1S(=O)(=O)N1CCCC(C(=O)NCCc2ccc(Cl)cc2)C1 (stereo not given)	-15	4	-10	i	-5	47*
Cc1cc(C)c(NC(=O)CN(C)CC(=O)Nc2cccc(S(=O)(=O)N(C)c3ccccc3)c2)c(C)c1	-9	-14	36*	i	-1	-14
O=C(/C=C/Nc1ccc(Br)cc1F)c1ccco1	8	-9	8	i	-6	76*
CC(=O)N1CCCc2cc(S(=O)(=O)N3CCCC(C(=O)N4CCN(c5cc(C)ccc5C)CC4)C3)ccc21 (stereo not given)	-1	-15	41*	?	3	8
Cc1cc2nc3n(c2cc1C)CC1CC(C(=O)NCC2CC2)N(C)C31 (stereo not given)	-7	-19	42*	i	-11	8
COc1ccc(C(CNC(=O)c2ccc(OCc3c(C)noc3C)cc2)N2CCCC2)cc1 (stereo not given)	-3	-9	2	i	-7	21
O=C(NCCc1ccc(Cl)cc1)c1ccc(CNc2c(N3CCOCC3)c(=O)c2=O)cc1	-5	5	-6	i	-6	0
O=C(CN1CCCCC1)NCC1(c2ccccc2)CCCC1	4	-26	40*	i	-9	-7
O=C(c1ccc(COc2ccc3ccccc3c2)o1)N1N=C(C(F)F)CC1(O)C(F)F (stereo not given)	7	-21	56*	i	-5	2
N#CC1=C(N)OC2=C(CC/C2=C\c2ccccc2)C1c1ccccc1 (stereo not given)	-3	-10	31*	i	18*	32
COc1ccc(-c2c(C)nn3c(N4CCOCC4)cc(C)nc23)cc1OC	-4	5	-8	+	-4	7
COc1cc(/C=N/Nc2nc(Nc3ccccc3)nc(-n3nc(C)cc3C)n2)cc(OC)c1OC	-58	-18	26*	i	-5	26
CCOc1ccc(-c2nn(-c3ccccc3)cc2/C=C(\C#N)S(=O)(=O)c2ccccc2)cc1C	-5	-1	-14	i	-4	41*
O=C(Nc1nc(-c2ccc(F)c(F)c2)cs1)c1cc([N+](=O)[O-])ccc1N1CCOCC1	-7	6	-4	i	-3	15
Cc1ccc(C)c(S(=O)(=O)N2CCN(c3nc(-c4cccnc4)nc4ccccc34)CC2)c1	-16	-12	27*	i	-4	-18
Cc1nn(C)c(C)c1S(=O)(=O)N1CCCC(C(=O)NCCc2ccc(Cl)cc2)C1 (stereo not given)	12	7	-13	i	-5	15
O/C(=C\c1nc2ccccc2[nH]1)c1cccs1	4	15	-20	i	-5	15
Cc1c(C(c2ccccc2O)c2c(C)n(C)n(-c3ccccc3)c2=O)c(=O)n(-c2ccccc2)n1C	-1	0	2	+	-1	3
COc1ccc(OCC(=O)Nc2ccc(N3CCOCC3)c(Cl)c2)cc1	10	1	-6	i	1	3
CCC1CCCCN1CCCNC(=O)Cn1ncc2c(C)n(Cc3ccccc3Cl)c(C)c2c1=O (stereo not given)	-1	-30	44*	i	-14	16
O=C(N1CCOCCOc2ccccc2OCCOCC1)C(F)(F)F	-5	15	-18	i	0	-3
COc1cccc(CN(C)C(=O)c2cc(-c3ccc(OC)c(OC)c3)nc3ccccc23)c1	-8	-3	29	i	-2	4
O=C(NCc1cccnc1)c1ccc(N2CCOCC2)c([N+](=O)[O-])c1	-11	7	-4	i	-7	0
O=c1cc(-c2ccccc2O)nc(-c2ccccc2)[nH]1	-1	-4	19	i	-3	-2
